TAG inh: reduces triacylglycerol accumulation in H9c2 cells. Nile Red lipid (TAG) fluorescence; cells loaded with 200 µM oleic acid. inhibition, % at 12.5 µM. 0.66% of 230,000 active;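 active means pattern-corrected inhibition of lipid staining of at least 50% with the nuclear-stain viability signal not falling by more than 50%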;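 further: 0% = DMSO wells and 100% = triacsin C control wells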
CHT inh: human CHT choline transport inhibition; Q9GZV3; CHT-expressing cells, membrane potential dye, choline response; active compounds read low; B-score at 10 µM; 0.86% of 310,000 active; AID 488975;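 active means B-score over 3 SD under the library average, and starting fluorescence ratio not unusually high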;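 further: choline stimulus applied at its EC90 after an EC20 pre-addition; B-score computed on integrated fluorescence ratio after choline addition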
Target sequence (Q9GZV3 whole entry, looked up): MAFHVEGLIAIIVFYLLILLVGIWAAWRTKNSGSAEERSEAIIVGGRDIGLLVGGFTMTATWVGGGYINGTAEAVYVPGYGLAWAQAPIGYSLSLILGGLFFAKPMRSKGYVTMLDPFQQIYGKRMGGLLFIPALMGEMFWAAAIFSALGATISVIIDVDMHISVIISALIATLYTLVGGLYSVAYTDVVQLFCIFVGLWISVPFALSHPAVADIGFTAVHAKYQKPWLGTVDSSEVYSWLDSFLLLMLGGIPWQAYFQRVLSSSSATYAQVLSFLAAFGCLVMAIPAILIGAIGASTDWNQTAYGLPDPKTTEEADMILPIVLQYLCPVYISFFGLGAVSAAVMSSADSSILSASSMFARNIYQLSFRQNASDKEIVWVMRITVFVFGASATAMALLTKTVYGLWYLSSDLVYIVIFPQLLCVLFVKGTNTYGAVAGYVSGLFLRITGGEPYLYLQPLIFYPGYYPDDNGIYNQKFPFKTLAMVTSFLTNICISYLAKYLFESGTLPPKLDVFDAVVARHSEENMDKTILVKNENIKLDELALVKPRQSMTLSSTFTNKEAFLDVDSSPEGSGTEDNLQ
beta cell repl: inducers of beta-cell replication in MIN6 cells | 0.29% of 330,000 active | MIN6 cells proliferation, ATPlite luminescence, 48 h; cells starved in 0.2% serum; 100% = growth in 10% serum | proliferation, % at 10 µM;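 active means compounds whose signal lies at least 3.5 SD above the mean of all wells on their plate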;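 further: 0% = DMSO-treated cells in low-serum medium and 100% = 10% serum control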
CHT allo act: allosterically activates the human high affinity choline transporter. Q9GZV3. 0.49% of 310,000 active. B-score at 10 µM. CHT-expressing cells, membrane potential dye, choline EC20; active compounds read high; LV-AA mutant CHT in HEK293 cells. AID 488977;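 active means initial fluorescence not abnormally high and integrated response B-score, plate-corrected, over 3 SD above library mean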
TAG conf: triacylglycerol accumulation inhibition, confirmation; H9c2 lipid accumulation, Nile Red fluorescence; cells loaded with 200 µM oleic acid; inhibition, % at 12.5 µM; AID 651629; 71% of 990 active; shares compounds with TAG inh;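 active means mean inhibition across replicates of 40% or more; inactive means mean inhibition below 40%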;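 further: plate controls were DMSO only wells for no effect and Triacsin C treated wells for full effect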
An asterisk follows results filed as active; i = inactive; . = no result shown. An excerpt weighted towards active compounds, which were near 1.7% of everything screened.

SMILES	TAG inh	CHT inh	beta cell repl	CHT allo act	TAG conf
CCOc1ccc(C(C)=O)cc1CSc1nc2nc(C)cc(C)n2n1	1	i	-3	i	.
CC(C)(C)c1ccc(C(=O)Nn2cnnc2)cc1	.	i	-1	i	.
Cc1cccc(N2CN(S(=O)(=O)c3cccc([N+](=O)[O-])c3)c3nc4ccccc4nc32)c1	54*	.	-3	.	37
CC(C)=CCNc1ncnc2c1c(C#N)cn2C1OC(CO)C(O)C1O (centres undefined)	58*	.	.	.	46*
CCc1cccc(NC(=O)c2cccc(S(=O)(=O)N3CCN(C)CC3)c2)c1	.	i	-3	i	.
O=C(c1ccoc1)N1CCN(c2cc(-c3cccnc3)nc3cc(-c4cccc(Cl)c4)nn23)CC1	52*	.	.	.	41*
Cc1ccc(S(=O)(=O)N2CCCCC2)cc1NC(=O)c1ccc(=O)[nH]c1	13	.	.	.	.
CCc1ccccc1NC(=O)C1(S(=O)(=O)c2ccc(C)cc2)CC1	.	i	0	i	.
C[C@]12c3[nH]c4ccccc4c3CCN1C(=O)C(CC(=O)NCC13CC4CC(CC(C4)C1)C3)C[C@@H]2C(=O)N1CCCCC1 (some centres undefined)	83*	.	-5	.	61*
CC(C)N(CCNC(=O)c1cn(C)c2ccc(S(=O)(=O)N(C)C)cc2c1=O)Cc1ccccc1	34	i	-5	i	.
O=C(CCC(=O)N1CCOc2ccc(Cl)cc21)NCCCN1CCC(Cc2ccccc2)CC1	90*	i	-7	i	62*
COc1ccc(NC(=O)N(C)[C@H]2C[C@H]3c4[nH]c5ccc(-c6ccc7c(c6)OCO7)cc5c4CCN3C[C@H]2[C@H](C)O)cc1	60*	.	.	.	66*
CCOC(=O)N1CCN(c2ccnc3cc(Cl)ccc23)CC1	.	i	7	i	.
COC(=O)C1=C(C)N(Cc2ccccc2)C(=NCc2ccc(OC)cc2)N[C@H]1c1ccccc1	56*	.	-6	.	17
Cc1ccccc1OCC(=O)NS(=O)(=O)c1ccc(Cl)cc1	.	i	-1	i	.
COc1cc(OC)nc(Oc2cc(C=O)ccc2OC)n1	.	i	-1	i	.
CCN1CCN(Cc2ccc(NC(=O)c3ccc(C)c(NC(=O)C(=O)c4c[nH]c5ccccc45)c3)cc2C(F)(F)F)CC1	77*	i	-7	i	79*
COc1ccc(C(=O)Nc2ccc(-c3nnn(CC(=O)NCc4ccco4)n3)cc2)cc1	53*	i	-6	i	16
CCCCC(=NCCc1c(C)[nH]c2ccc(OC)cc12)C1=C(O)CC(c2ccccc2)CC1=O (centres undefined)	61*	i	-6	i	66*
CN1OC[C@@H]2CN(Cc3cc(Cl)cc(Cl)c3)[C@H](c3cccc(-c4ccc(C#N)cc4)c3)C[C@@H]21	-29	.	.	.	.
O=C(CN(CC1CCCO1)S(=O)(=O)c1ccc(S(=O)(=O)NC2CC2)cc1)Nc1ccccc1 (centres undefined)	51*	i	1	i	38
CCC(C(=O)NCC1CCCO1)n1nc(C)c2sc3ccccc3c2c1=O (centres undefined)	.	i	-1	i	.
COc1ccc(-n2c(-c3ccccc3)c[n+]3c2CCC3)cc1	-13	i	-4	i	.
COC(=O)C(=N/Nc1ccccc1C(=O)OC)/C(C)=N/O	11	i	11	i	.
COc1ccc2cc3cc(C(=O)NCCc4ccc(OC)c(OC)c4)oc3nc2c1	67*	i	-1	i	44*
SMILES	TAG inh	CHT inh	beta cell repl	CHT allo act	TAG conf
COc1ccc(C(=O)c2ccc(Cl)cc2)cc1	0	i	-1	i	.
N/C(=N\c1nc2ccccc2o1)NC(=O)c1ccc(F)cc1	66*	i	0	i	45*
O=C(NCC(c1ccc(F)cc1)N1CCOCC1)c1ccc([N+](=O)[O-])o1 (centres undefined)	51*	.	-1	.	76*
Oc1ccc(C[C@H]2CNC(=S)N2CC2CCCN2C[C@H](Cc2ccc(O)cc2)N2C[C@H](Cc3ccc(O)cc3)N(CC3CCCCCC3)C2=S)cc1 (some centres undefined)	76*	.	.	.	72*
CCCCCCn1c(SCCN2CCOCC2)nc2c1c(=O)[nH]c(=O)n2C	-19	i	-1	i	.
Cc1cc(-n2c(C)cc(C(=O)CSc3nc4ccccc4c(=O)n3Cc3ccco3)c2C)no1	55*	i	-5	i	21
CC(C)=CCC/C(C)=C/CNC(=O)C[C@H]1C[C@H](C(=O)N2CCCCC2)[C@@]2(CCc3ccccc3)c3[nH]c4cc(-c5ccco5)ccc4c3CCN2C1=O	69*	.	.	.	92*
Cc1c(Nc2cc(N3CCOCC3)c3nonc3c2[N+](=O)[O-])c(=O)n(-c2ccccc2)n1C	.	i	.	i	.
